# Test results reported in the supplement of paper PMC6555819.
# What was measured:
# Assay in all cases: PBM binding z-score (relative to random genomic background probes); higher = stronger binding; sequences stand for … in GC…GCGATTGACAGCGTAGAATGAAGG
# [1] = test system: FXR:RXRa (NR concentration 270 nM, RXRa partner concentration 90 nM)
# In short: (§1)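 For binding z-scores, the reference was random background probes on custom Agilent 4×180K protein-binding microarrays. These arrays were incubated 1 h with ligand-free nuclear receptor dimers in PBS pH 7.4, 2% milk, 0.02% Triton X-100, 1 mM DTT, 0.2 mg/mL BSA and 0.4 mg/ml salmon testes DNA. Fluorescence was scanned after antibody detection of each partner (one per run) and regression-normalized.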
# [2] = test system: LXRa:RXRa (NR concentration 270 nM, RXRa partner concentration 90 nM)
# In short: as §1
# [3] = test system: LXRa homodimer (NR concentration 270 nM)
# In short: as §1
# [4] = test system: LXRb:RXRa (NR concentration 270 nM, RXRa partner concentration 90 nM)
# In short: as §1
# [5] = test system: LXRb homodimer (NR concentration 270 nM)
# In short: as §1
# [6] = test system: PPARa:RXRa (NR concentration 270 nM, RXRa partner concentration 90 nM)
# In short: as §1
# [7] = test system: PPARg:RXRa (NR concentration 180 nM, RXRa partner concentration 90 nM)
# In short: as §1
# [8] = test system: PPARg:RXRa 270nM:90nM, anti-RXR (NR concentration 270 nM, RXRa partner concentration 90 nM)
# In short: as §1
# [9] = test system: PPARg:RXRa 30nM:10nM, anti-RXR (NR concentration 30 nM, RXRa partner concentration 10 nM)
# In short: as §1
# [10] = test system: PPARg:RXRa 90nM:30nM, anti-RXR (NR concentration 90 nM, RXRa partner concentration 30 nM)
# In short: as §1
# [11] = test system: PPARg:RXRa DBDmut IVT, anti-RXR (DBD mutation: RXRa K156A/R161A, NR concentration 270 nM, RXRa partner concentration 90 nM)
# In short: as §1
# [12] = test system: PPARg:RXRa IVT, anti-PPARg (NR concentration 270 nM, RXRa partner concentration 90 nM)
# In short: as §1
# [13] = test system: PPARg DBDmut:RXRa IVT, anti-PPARg (DBD mutation: PPARg1 K132A/R137A, NR concentration 270 nM, RXRa partner concentration 90 nM)
# In short: as §1
# [14] = test system: PPARg DBDmut IVT, anti-PPARg (DBD mutation: PPARg1 K132A/R137A, NR concentration 270 nM)
# In short: as §1
# [15] = test system: PPARg homodimer (NR concentration 180 nM)
# In short: as §1
# [16] = test system: PXR:RXRa (NR concentration 270 nM, RXRa partner concentration 90 nM)
# In short: as §1
# [17] = test system: PXR homodimer (NR concentration 270 nM)
# In short: as §1
# [18] = test system: RARa:RXR (NR concentration 270 nM, RXRa partner concentration 90 nM)
# In short: as §1
# [19] = test system: RARa homodimer (NR concentration 270 nM)
# In short: as §1
# [20] = test system: RARb:RXRa (NR concentration 270 nM, RXRa partner concentration 90 nM)
# In short: as §1
Sequence,PBM binding z-score [1],PBM binding z-score [2],PBM binding z-score [3],PBM binding z-score [4],PBM binding z-score [5],PBM binding z-score [6],PBM binding z-score [7],PBM binding z-score [8],PBM binding z-score [9],PBM binding z-score [10],PBM binding z-score [11],PBM binding z-score [12],PBM binding z-score [13],PBM binding z-score [14],PBM binding z-score [15],PBM binding z-score [16],PBM binding z-score [17],PBM binding z-score [18],PBM binding z-score [19],PBM binding z-score [20]
TATAGCAGGCCAGAGGGTCACTCAAGAGGTACGG,1.02,1.2,-0.173,1.21,-0.338,2.59,2.56,3.15,1.56,3.12,-0.0119,1.41,0.475,-0.0534,1.11,1.73,-0.392,2.46,-0.269,2.09
TCTTGCAGATCAAAGGTTAAGAAAGCCGAAGCCT,1.5,1.61,-0.333,1.79,-0.606,4.12,5.83,6.41,5.71,6.62,0.914,2.37,0.0487,-1.09,0.464,1.72,-0.464,2.7,-0.444,1.7
ATCGAAAGGTCGAGGTGAGTTTAGAGAAAGGGAA,4.34,3.68,-0.00415,2.76,0.473,4.5,3.03,3.81,1.16,2.57,0.367,2.26,0.969,0.594,1.7,5.04,1.12,3.71,0.68,4.26
CCTAGTTGGTCAGGAGGTCACACGCCGGATATGA,3.62,3.32,1.92,3.15,0.554,4.05,3.59,3.92,1.69,2.84,1.84,3.74,0.471,-0.188,3.2,4.12,1.31,4.32,1.9,3.71
TCTCGGAGGACACGAAGGTCAGAGGTTTCCAGAG,1.53,1.38,0.357,1.1,-0.91,2.12,0.856,2.22,2.35,2.2,1.38,1.27,-0.769,-0.978,1.73,2.39,1.24,2.75,0.0674,3.42
CGAACTAGGTCAACCAGGACAGTGAATACATTGA,4.29,2.78,0.571,2.31,0.00788,4.98,8.21,6.58,4.17,5.96,8.5,8.35,1.56,1.35,1.73,2.02,0.839,2.3,0.835,4.17
ACTATTAGTTGACTTAGGGAAACCGATACGACGC,0.197,0.155,0.512,0.0262,0.742,-0.255,0.843,0.171,0.193,0.259,0.323,0.25,1.26,1.45,0.412,-0.145,0.319,0.0911,0.75,0.0734
CGAACTAGGTCAGAACGGGACAGTGAAGGATGAT,0.777,0.488,-0.316,0.113,-0.487,3.16,5.01,4.15,1.79,3.38,6.92,7.17,2.46,2.6,1.57,0.217,-0.225,0.856,-0.237,2.75
TAAGACAGGTGAAGGTAACTCAGGTACGCAGTCG,0.669,1.42,0.116,0.904,1.51,0.916,1.01,1.38,1.67,1.57,0.644,1.64,0.53,0.465,0.394,0.257,0.588,0.526,0.631,1.51
CAGCCTAGGTCAGGGCCAGCATAGGAGGAACGTT,1.52,0.758,-0.392,0.314,-1.18,1.98,0.816,1.02,-0.543,0.19,1.28,1.44,-0.858,-1.51,0.398,0.0493,-0.664,0.806,-0.366,3.37
ACTAGTTGGTCAGCTGAGGTCACATACAATTCGG,2.13,2.95,2.7,3.37,0.543,3.41,1.77,1.98,0.658,1.17,1.59,2.44,0.89,0.482,2.09,5.26,1.85,4.17,0.305,3.4
ATATGTAGGTTATGGGTCATTCAGGTTGGTTCGC,3.1,3.26,1.87,3.22,1.22,5.51,9.66,8.74,8.22,9.39,7.25,7.26,2.55,1.93,3.33,4,1.51,3.63,2.31,2.52
GCTATTAGTTGAAAGGGTAACCGAATGATTCTCG,-0.0135,0.398,0.254,0.557,-0.148,1.63,1.39,3.38,1.36,3.03,0.535,0.734,0.307,0.443,0.807,0.366,0.207,1.02,0.465,0.813
TCTGCTAGGTCAGTTTGTCAGCTAACGAGCTGCC,0.772,0.567,-0.461,0.457,0.977,1.03,-0.179,1.12,1.38,1.4,2.1,2.5,0.124,0.15,-0.156,0.322,-0.604,0.454,-0.407,2.72
AGAATGAGGCTACCAAAGATCAGGGAAACGCTTG,-0.398,0.883,-0.337,-0.482,-1.07,0.361,0.85,0.0255,-0.0527,0.1,1.61,0.854,0.153,-0.213,-0.49,-0.51,-0.439,-0.0885,-0.557,0.164
GGAACGAGGGCAAAATTGATAGCATCTGTCGACG,0.343,0.168,-0.325,0.129,-0.58,1.03,1.22,1.52,0.191,0.732,3.25,2.12,0.369,-0.0358,0.19,0.226,-0.165,0.355,-0.196,1.57
ATCTCTAGGTAACAAGTTCAGTGAGAGAGAGGAC,0.938,0.818,0.556,0.613,1.01,1.54,1.41,2.15,0.897,1.64,3.21,3.22,1.3,1.5,1.39,1.73,1.77,0.827,1.3,1.75
CCTTACGGGGCACTCCAGGTTATAGCATCGGAGT,0.717,5.05,0.548,1.13,-0.636,0.679,0.305,0.0783,-0.441,-0.274,0.818,0.578,-0.912,-1.1,0.148,0.683,-0.195,0.828,-0.55,1.05
TAGCCTAGGTCAGATCGGGCCAGTAGACGCTATA,2.39,0.985,-0.414,0.183,-0.713,1.45,0.406,0.586,-0.637,0.224,0.0206,1.03,-0.87,-1.34,0.0238,0.619,-0.847,0.622,-1.52,2.99
TGAATGAGGTTAAAGAACAGGGAACGTGGCGTCG,2.39,1.98,-0.259,1.32,0.39,3.38,2.53,3.32,1.51,3.04,1.89,2.33,0.69,0.463,0.725,1.13,0.0217,1.52,0.262,1.95
CGTCCAAGGTCATAGGAGGTCAGTGAGGACAGAT,7.69,7.5,5.15,6.18,0.987,5.86,5.58,5.89,2.52,4.86,3.74,4.55,1.02,0.649,5.73,6.88,11.7,6.37,3.47,5.29
AGAATGAGGTTATTAAGATCAGGGCATTGCGGTC,1.9,1.95,0.705,1.39,-0.0987,2.66,1.67,2.33,1,1.39,3.64,2.96,0.978,-0.0431,1.27,1.83,1.83,1.79,0.408,1.75
GCTGGTAGGTCAGGTTGGTCAGCTAACGGGTACG,1.28,1.03,0.172,0.929,-0.0209,2.05,1.44,1.88,0.102,1.02,3.54,3.65,-0.271,0.163,1.32,0.581,0.431,0.986,0.462,3.16
AGAATGAGGTTAAGATCCGGGAAACAGAATACAT,2.5,1.75,-0.0766,1.58,-0.277,3.26,2.03,1.97,0.812,1.72,2.97,2.71,1.45,0.576,0.097,0.953,0.0989,2,0.396,1.88
CCTACTGGGCCACCAGGTCATTGATATCAACGTT,1.25,1.07,0.943,1.56,-0.0133,3.16,4.32,4.3,1.41,3.26,4.8,6.19,-0.327,-0.298,1.02,1.73,0.656,1.75,0.342,1.98
CGTCCAGGGTCAGAGAGGTCAGTGAATGCCGAGT,5.65,4.8,1.62,4.15,-0.103,4.87,3.32,4.21,1.19,2.81,1.59,2.32,-0.324,-0.926,3.95,6.01,9.1,5.52,1.6,4.77
ATTCCAAGGTGATCGTGAGGTCGTTGATACTAAC,2.16,1.56,0.734,1.23,0.167,1.52,0.194,0.382,0.172,0.122,0.951,1.47,0.731,0.342,0.792,3.26,1.64,2.55,0.906,1.33
CCTTACCGGTCACTGACAGGTTATAGCATTTGGA,1.09,1.89,1.73,1.31,0.619,1.49,0.664,0.675,0.114,0.418,0.892,1.17,0.534,0.217,2.23,1.01,0.467,1.29,1.61,3.06
